# Source: PubChem BioAssay AID1861 (The Scripps Research Institute Molecular Screening Center, 2009)
# Among all 290,000 compounds or so, about 3,100 (1.1%) were called active. Cut-off read from the data, not from the text of the source: active = inhibition above about 16% (passing the limit was not always enough); inactive = the rest. The list comes from a sample in which actives are over-represented; it also holds similar structures and randomly drawn compounds.
# Target: Neuropeptides B/W receptor type 1 (Homo sapiens) (UniProt P48145)
# Test: GPR7 receptor antagonists, primary screen, cell-based, fluorescence, single concentration (AID 1861);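 note: cells stimulated with the agonist NPW; 0% = agonist with vehicle and 100% = vehicle without agonist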
# Conditions: GPR7-expressing cells, fluorescence antagonist assay; at 4.4 µM; stronger effect = higher value
# Chain of Neuropeptides B/W receptor type 1 (Homo sapiens) (P48145 whole entry, looked up): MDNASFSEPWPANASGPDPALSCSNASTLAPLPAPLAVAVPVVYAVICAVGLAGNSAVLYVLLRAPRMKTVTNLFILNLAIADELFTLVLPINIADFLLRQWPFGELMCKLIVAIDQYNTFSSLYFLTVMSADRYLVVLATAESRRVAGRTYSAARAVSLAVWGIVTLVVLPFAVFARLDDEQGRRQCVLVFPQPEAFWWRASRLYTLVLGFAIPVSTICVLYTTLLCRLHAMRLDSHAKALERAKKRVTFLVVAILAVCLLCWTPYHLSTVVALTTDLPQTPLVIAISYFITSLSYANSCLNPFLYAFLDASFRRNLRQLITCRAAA
row,Compound,inhibition
1,CCc1nn(CC(=O)N2CCN(CC)CC2)c(=O)c2cccn12,-11.1% (inactive)
2,Cc1ccc(N2CCN(c3ccc([N+](=O)[O-])cn3)CC2)c(C)c1,15.6% (inactive)
3,O=C(NCc1ccc2c(c1)OCO2)c1cc(F)c(F)cc1Cl,-4.33% (inactive)
4,CC(Sc1nnc(COc2ccccc2)n1-c1ccccc1)C(=O)O (stereo unspecified),11% (inactive)
5,CCN1CCN(c2ccc([N+](=O)[O-])cc2C(=O)c2ccc(Cl)cc2)CC1,32.3% (active)
6,O=C(NCc1cccc(CNC(=O)Nc2cccc(O)c2)c1)Nc1cccc(O)c1,-9.18% (inactive)
7,COc1cc(OC)c(-n2cc(-c3ccc(Cl)cc3)[nH]c2=O)cc1Cl,64.5% (active)
8,CSc1nc2ccc(NC(=O)c3c(F)cccc3F)cc2s1,-5.74% (inactive)
9,COc1cccc(CNC(=O)COc2cc(O)c3c(c2)OC(C)(C)CC3=O)c1,1.6% (inactive)
10,CCN(CC)c1ccc(C2C3CCCCC3(O)CCN2CC(=O)Nc2ccccc2)cc1 (stereo unspecified),0.06% (inactive)
11,COc1cccc(CNC(=O)C2CCCN(c3ncnc4c3nc3n4CCCCC3)C2)c1 (stereo unspecified),6.2% (inactive)
12,COc1ccc(C(=O)NC(C)c2nccs2)cc1OC1CCN(C(C)C)CC1 (stereo unspecified),-9.73% (inactive)
13,O=C(NC(=O)c1ccccc1)Nc1ccccc1O,40.9% (active)
14,Cc1nn(C)cc1S(=O)(=O)N1CCN(c2ccc(F)cc2)CC1,-4.94% (inactive)
15,COc1ccc(N(CC(=O)Nc2cc(OC)ccc2OC)S(=O)(=O)c2c(C)noc2C)cc1,-4.71% (inactive)
16,Cc1cccc(NC(=O)COC(=O)CCc2ccccc2)c1C,-16.3% (inactive)
17,CCn1c2ccc(F)cc2c2nnc(SCCN3CCOCC3)nc21,77.2% (active)
18,COc1ccccc1NC(=O)CSc1nc2sc3c(c2c(=O)n1-c1ccccc1)CCN(C)C3,4.04% (inactive)
19,COc1ccc(C)cc1NC(=O)NCc1ccccn1,-18.5% (inactive)
20,COc1ccccc1N1CCN(c2ccc([N+](=O)[O-])nc2)CC1,-2.36% (inactive)
21,N#CC1=C(SCc2ccccc2)NC(=O)C(C#N)C12CCCC2 (stereo unspecified),-8.17% (inactive)
22,O=C(NC(Nc1nc2ccc([N+](=O)[O-])cc2s1)(C(F)(F)F)C(F)(F)F)c1ccccc1,27.1% (active)
23,COc1ccc(-n2nc(C(=O)NCC(=O)N3CCN(c4ccccc4OC)CC3)c3ccccc3c2=O)c(OC)c1,1.21% (inactive)

row,Compound,inhibition
1,O=C1CCN(Cc2ccc([N+](=O)[O-])cc2)CCN1[C@H](CO)Cc1ccccc1,0.55% (inactive)
2,COc1ccccc1C1C2=C(COC2=O)Nc2cc3c(cc21)OCO3 (stereo unspecified),3.72% (inactive)
3,CC(=O)N1c2ccc(S(=O)(=O)N3CCCC(C(=O)Nc4cccc(Cl)c4)C3)cc2CC1C (stereo unspecified),2.68% (inactive)
4,Cc1ccccc1CN1C(=O)c2ccccc2Sc2ccc(C(=O)NCCCN3CCOCC3)cc21,24.2% (active)
5,CC1(c2ccc(Cl)cc2)NC(=O)N(CC(=O)c2ccc3c(c2)OCO3)C1=O (stereo unspecified),-6.7% (inactive)
6,COc1ccc(C2C=C(c3ccc(Br)cc3)Nc3nc(NS(C)(=O)=O)nn32)cc1 (stereo unspecified),15% (inactive)
7,Cn1c(=O)[nH]c(=O)c2c1nc(N(CCO)Cc1ccccc1)n2Cc1ccccc1Cl,27.1% (active)
8,COCCN1C(=O)C(=O)/C(=C(/O)c2ccc(S(=O)(=O)N3CCCCC3)cc2)C1c1ccc(OC)c(OC)c1 (stereo unspecified),-6.88% (inactive)
9,CCOc1ccc(NC(=O)CCNC(=O)c2ccc(Br)cc2)cc1,-13.4% (inactive)
10,CN1CCN(c2ccc(S(=O)(=O)N3CCCCC3)cc2NC(=O)Cc2ccccc2F)CC1,1.52% (inactive)
11,COc1ccc(NC(=O)CCCC2CCCCC2)c(OC)c1,14.9% (inactive)
12,O=C(COc1ccc(S(=O)(=O)N2CCOCC2)cc1Cl)N1CCOCC1,-13.2% (inactive)
13,O=C(Nc1cccc2ccccc12)c1onc2c1CCCC2,-5.72% (inactive)
14,O=C(O)CN1CCN(C(c2ccccc2)c2ccccc2)CC1,-8.01% (inactive)
15,COc1cccc(/C=C(/CC(=O)Nc2ccc(N3CCOCC3)cc2)c2nc3ccccc3s2)c1,-6.54% (inactive)
16,CC(NCc1ccccc1OC1CCCC1)c1ccccc1 (stereo unspecified),30.2% (active)
17,C=CCNC(=O)COC(=O)c1ccccc1C(=O)N(C)C1CCCCC1,23.4% (active)
18,CN(C)CCNc1ccc(-c2n[nH]c(=O)c3ccccc23)cc1[N+](=O)[O-],-19.5% (inactive)
19,COc1ccc(S(=O)(=O)N2CCCCC2)cc1Br,20.2% (active)
20,COc1ccccc1CN1CCN(C(c2ccccc2)c2ccccc2)CC1,-16.5% (inactive)
21,Cc1cccc(NC(=O)c2cccc(C(=O)Nc3cccc(C)c3C)n2)c1C,36.1% (active)
22,COc1cc(C(C(=O)NC2CCCC2)N(Cc2ccccc2)C(=O)c2snc(C(N)=O)c2N)ccc1O (stereo unspecified),-10.6% (inactive)
23,COc1ccc(OCc2nnc3n2N=C(c2ccccc2)C(CC(=O)O)S3)cc1 (stereo unspecified),-5.82% (inactive)

row,Compound,inhibition
1,CCn1c(SCC(=O)Nc2ccc3c(c2)OCCO3)nnc1-c1ccncc1,-4.19% (inactive)
2,COc1ccc(C(=O)N2CCc3cc(OC)c(OC)cc3C2c2cccc([N+](=O)[O-])c2)cc1 (stereo unspecified),-1.43% (inactive)
3,O=C(Nc1nc2ccc([N+](=O)[O-])cc2s1)c1ccc(S(=O)(=O)N2CCCc3ccccc32)cc1,-16.1% (inactive)
4,c1ccc(C2CNCc3c2ccc2ccccc32)cc1 (stereo unspecified),38.9% (active)
5,O=C(Nc1ccccc1C(=O)O)c1ccc(N2C(=O)C3CC=CCC3C2=O)cc1 (stereo unspecified),-9.35% (inactive)
6,CCCCCCCCn1c2c(c(=N)c3c1CCC3)CCCC2,57.5% (active)
7,Cc1cc(NC(=O)CSc2nnc(Nc3ccccc3F)s2)no1,-3.75% (inactive)
8,CS(=O)(=O)N(Cc1nc2sc3c(c2c(=O)[nH]1)CCCC3)C1CCCCC1,1.34% (inactive)
9,CCOCCCN1C(=O)C2C(C(=O)Nc3ccc(OCC)cc3)C3C=CC2(O3)C1C(=O)NC1CCCCC1 (stereo unspecified),-12.8% (inactive)
10,COc1ccc(S(=O)(=O)Nc2ccc(S(=O)(=O)N3CCCCC3)cc2)cc1OC,-7.42% (inactive)
11,CC(=O)N(CCCN(C)C)c1nc2ccc(C)cc2s1,-10.8% (inactive)
12,Cc1ccc(C(=O)OCC(=O)NCc2ccc3c(c2)OCO3)s1,-1.76% (inactive)
13,COc1ccc(C(C(=O)NC2CCCCC2)N(C(=O)Cc2c[nH]c3ccccc23)c2ccccc2)cc1OC (stereo unspecified),-5.99% (inactive)
14,O=C(NCCc1ccccc1)C1CC1,-22.6% (inactive)
15,COc1ccc(S(=O)(=O)n2cnc3ccccc32)c(C)c1,-5.76% (inactive)
16,Cc1cnc(CN(C)C(=O)C2CCC(=O)N(CCc3cccc(F)c3)C2)[nH]1 (stereo unspecified),-18.8% (inactive)
17,COc1cccc(N2CCN(c3ccc4nnc(CCC(=O)N5CCN(C)CC5)n4n3)CC2)c1,-14.2% (inactive)
18,Cc1nn(-c2ccccc2)c2c1c(C)c(CCC(=O)NCC1CCCO1)c(=O)n2C (stereo unspecified),-15.7% (inactive)
19,O=C(CN(Cc1ccc(Br)cc1)S(=O)(=O)c1ccccc1)NCc1ccncc1,5.84% (inactive)
20,Cn1nccc1/C=N\NC(=O)c1ccc(Cl)cc1,-6.59% (inactive)
21,CC(=O)Nc1ccc(NC(=O)CSc2nnnn2-c2ccccc2F)cc1,-7.45% (inactive)
22,O=C(CSc1nnc(-c2ccco2)o1)NCC(=O)c1ccccc1,37.5% (active)
23,CN1C/C(=C/c2cccs2)C(=O)/C(=C\c2cccs2)C1,-7.39% (inactive)

row,Compound,inhibition
1,COc1cccc(CNS(=O)(=O)c2ccc3c(c2)CC(C)N3C(=O)C2CCC2)c1 (stereo unspecified),17.9% (inactive)
2,O=C(NCCCN1CCCCC1)c1ccc2c(c1)NC(=O)C(N1CCOCC1)S2 (stereo unspecified),-14.1% (inactive)
3,CCN(CC)S(=O)(=O)c1ccc(NC(=O)c2cnc(C)cn2)cc1,-18.4% (inactive)
4,COc1ccc(N=C2SC(C(=O)Nc3ccc(F)cc3)CC(=O)N2C)cc1 (stereo unspecified),26.4% (active)
5,COc1ccc([N+](=O)[O-])cc1N(CC(O)CN(CC(C)C)CC(C)C)S(=O)(=O)c1ccc(C)cc1 (stereo unspecified),21.7% (active)
6,CCC(C(=O)OCC(=O)Nc1ccc(C(=O)Nc2ccc(OC)cc2)cc1)c1ccccc1 (stereo unspecified),0.99% (inactive)
7,Cc1ccc(OCC(=O)NC(C)c2ccccc2)c([N+](=O)[O-])n1 (stereo unspecified),-17% (inactive)
8,CN(C(=O)CCN1C(=O)/C(=C/c2ccccc2F)SC1=S)C1CCS(=O)(=O)C1 (stereo unspecified),-4.44% (inactive)
9,O=C(CSCc1ccc([N+](=O)[O-])cc1)NCCSCc1ccccc1,44.7% (active)
10,Cc1ccc(CN2CCNC(=O)C2CC(=O)NCc2csc(C(C)C)n2)cc1 (stereo unspecified),7.42% (inactive)
11,CCN(CC)S(=O)(=O)c1ccc(N2CCN(C)CC2)c(NC(=O)Nc2ccccc2F)c1,6.45% (inactive)
12,C=CCSc1nnc(NC(=O)c2ccc(NC(C)=O)cc2)s1,-10.1% (inactive)
13,CC(=O)N1c2ccc(S(=O)(=O)N3CCC(C(=O)NCc4ccc(F)cc4)CC3)cc2CC1C (stereo unspecified),-4.2% (inactive)
14,O=[N+]([O-])c1ccc(N(CCO)Cc2ccccc2)c([N+](=O)[O-])c1,23.9% (active)
15,CCOc1ccc(N/C(N)=N/c2nc(C)c(C)c(=O)[nH]2)cc1,6% (inactive)
16,Cc1c(C(=O)O)nnn1-c1nonc1N,-7.01% (inactive)
17,COc1cc(NS(=O)(=O)c2ccc(NC(C)=O)cc2)cc(OC)c1,-5.8% (inactive)
18,COc1cc2ccccc2cc1C(=O)Nc1ccc(NC(=O)c2cccs2)cc1,-3.15% (inactive)
19,Nc1nc(NCc2ccccc2)n(-c2ccccc2)n1,-7.72% (inactive)
20,COc1ccc(NS(=O)(=O)c2ccc(NC(=S)NC(=O)CC(C)C)cc2)cc1,24.2% (active)
21,Nc1nnn(CC(=O)N/N=C/c2ccc(O)cc2)n1,5.08% (inactive)
22,CS(=O)(=O)N1CCc2nc(-c3ccccc3)sc2C1,-4.29% (inactive)
